Screens from PubChem.
CHO-K1 Ca antag = counter-screen for M1 antagonists: effect in parental CHO-K1 cells. ATP-induced calcium, Fluo-8 fluorescence. inhibition, % at 3 µM. 360,000 compounds, 0.6% hits. AID 602250;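 active means inhibition above a per-plate cutoff, the plate's mean sample inhibition plus 3 SD, cut at about 24% in these data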
CHO-K1 Ca PAM = nonselective activator or artifact in parental CHO-K1 calcium assay. ATP EC20, Fluo-8 calcium fluorescence; 0% at ATP EC20, 100% at ATP max. activation, % at 3 µM. 360,000 compounds, 0.02% hits;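 active means activation above the run cutoff, the mean activation of all test compounds plus 3 SD, cut at about 40% in these data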;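 further: peak over basal fluorescence ratio in a 140 s read after ATP addition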
M1 ag parental = M1 agonist counterscreen hit in parental CHO-K1 cells; Fluo-8 calcium fluorescence; scaled to maximal ATP response, vehicle zero; activation, % at 3 µM; 360,000 compounds, 0.48% hits; AID 602248; in the data active means activation above about 15%;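 further: untransfected CHO-K1 host cells lacking M1 receptor as counterscreen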
M1 PAM = human CHRM1 positive allosteric modulation; P11229; CHO-K1 hM1, Fluo-8 calcium fluorescence, ACh EC20; 0% = ACh EC20, 100% = maximal ACh; activation, % at 3 µM; 360,000 compounds, 0.088% hits; AID 588819; in the data active means activation above about 19%, passing the limit was not always enough
Target sequence (P11229 whole entry, looked up): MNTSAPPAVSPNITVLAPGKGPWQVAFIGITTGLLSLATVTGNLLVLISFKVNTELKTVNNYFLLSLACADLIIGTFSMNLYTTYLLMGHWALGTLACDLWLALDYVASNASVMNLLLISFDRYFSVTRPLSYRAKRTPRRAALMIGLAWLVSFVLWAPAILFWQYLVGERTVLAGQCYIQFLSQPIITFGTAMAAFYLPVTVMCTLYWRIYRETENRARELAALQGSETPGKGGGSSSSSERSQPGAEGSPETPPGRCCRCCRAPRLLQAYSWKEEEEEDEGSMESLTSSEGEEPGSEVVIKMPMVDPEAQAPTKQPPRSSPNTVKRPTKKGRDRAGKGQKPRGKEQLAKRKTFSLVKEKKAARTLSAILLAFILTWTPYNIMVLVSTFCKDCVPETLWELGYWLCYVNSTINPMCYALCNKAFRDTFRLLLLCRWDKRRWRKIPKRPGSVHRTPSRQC
M1 antag = antagonists of human M1 muscarinic receptor | inhibition, % at 3 µM | AID 588852 | CHO-K1 hM1, Fluo-8 calcium fluorescence, ACh EC80 antagonist | 360,000 compounds, 1.3% hits | P11229;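 active means percent inhibition above its own plate's cutoff, namely the mean of that plate's compound wells plus 3 SD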;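 further: peak over basal fluorescence ratio during 140 s after agonist addition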
M1 ag = activates human CHRM1 receptor; CHO-K1 hM1, Fluo-8 calcium fluorescence, agonist mode; 0% DMSO, 100% acetylcholine EC100; 360,000 compounds, 0.33% hits; activation, % at 3 µM; P11229;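 active means activation above the run's mean compound activation plus 3 SD, cut at about 16% in these data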;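 further: peak over basal fluorescence ratio within a 140 s kinetic read after compound addition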
Numbers stand for hits; . = inactive; / = not tested or not shown. Rows were chosen to be rich in hits. Some 2.4% of all compounds tested hit in one or more screens of this group.

SMILES	CHO-K1 Ca antag	CHO-K1 Ca PAM	M1 ag parental	M1 PAM	M1 antag	M1 ag
CCn1c(SCC(=O)Nc2cccc(C)c2)nc2nc3c(cc2c1=O)COC(C)(C)C3	.	.	16	.	.	.
CCOc1ccccc1N1CCN(C(=O)c2cc(-c3cc(OC)ccc3OC)nc3ccccc23)CC1	.	.	.	.	32.7	.
COc1cnn(-c2ccc(C)cc2)c(=O)c1Cl	25.5	.	.	.	.	.
COc1ccc(CN(C)c2ccc(S(=O)(=O)N3CCN(C)CC3)cc2[N+](=O)[O-])cc1OC	31	.	16	.	43	.
Cc1ccc(C)c(S(=O)(=O)N2CCCC2CNC(=O)C(=O)NCCc2ccccc2)c1 (stereo not given)	.	.	.	.	30.9	.
Cc1nn(CC(=O)N2CCN(c3ccc(Cl)cc3)CC2)c(=O)c2cccn12	.	.	.	.	.	.
Cn1c(SCC(N)=O)nnc1-c1ccc(S(=O)(=O)N2CCCC2)cc1	.	.	.	.	.	.
CCN(CC)S(=O)(=O)c1ccc(NC(=O)c2cc(-c3cccs3)nc3ccccc23)cc1	.	.	.	.	.	.
CC1CCC(C(C)C)C(OC(=O)CSc2nccc(=O)[nH]2)C1 (stereo not given)	.	.	.	.	.	.
O=C(NCc1csc2ccccc12)Nc1cc(Cl)cc(Cl)c1	.	.	.	.	33	.
Cc1csc(C(C)NC(=O)c2ccc(OC3CCN(CCc4ccccc4)CC3)cc2)n1 (stereo not given)	.	.	.	.	.	.
FC(F)(F)c1nc2nc(Cl)c(Cl)nc2[nH]1	.	.	.	.	.	.
CNC(=O)N1c2ccccc2CCc2ccccc21	.	.	.	.	.	.
CCC(=O)c1ccc(OCC(=O)Nc2cccc(S(=O)(=O)N(C)c3ccccc3)c2)cc1	.	.	17.4	.	55.9	.
COc1cc(C(=O)N(C)CCOc2ccccc2)ccc1OCC(=O)Nc1cccc(C(F)(F)F)c1	.	.	.	.	.	.
CC1CCN(C(C)C(=O)Nc2ccc(S(=O)(=O)N3CCCC3)cc2)CC1 (stereo not given)	.	.	.	.	101	.
NC(=O)C1CCN(C(=O)Cc2ccsc2)CC1	.	.	.	.	.	.
CCCCOc1ccc(CN2CCCCC2)cc1	.	.	.	.	42.4	.
O=C(Cc1ccc(F)cc1)Nc1nc(-c2ccc(F)cc2)cs1	.	.	.	.	35	.
CCOc1ccc(-c2c(C(=O)N/N=C/c3cccs3)nnn2-c2nonc2N)cc1	.	.	.	.	.	.
Cn1c(-c2ccc3c(c2)OCO3)cnc1NCc1ccccc1	.	.	.	.	.	.
COc1ccccc1N1CCN(C2=Nc3cccc4cccc2c34)CC1	.	.	.	.	88.9	.
CC1CC(=O)Nc2ccccc2N1C(=O)CN1CCN(C=O)CC1 (stereo not given)	.	.	15.3	.	.	.
Cc1ccsc1/C=N/NC(=O)c1nnn(-c2nonc2N)c1C(C)C	.	.	.	.	.	.
Cc1nn2c(-c3ccccn3)ccnc2c1Cl	.	.	.	.	.	.
SMILES	CHO-K1 Ca antag	CHO-K1 Ca PAM	M1 ag parental	M1 PAM	M1 antag	M1 ag
COc1ccc(-n2ncc3c(N4CCN(Cc5ccccc5)CC4)ncnc32)cc1	.	.	.	.	23	.
CNC(=O)CSc1nnnn1CCCOC	.	.	.	.	43	.
COc1ccc(CCN(C)C(=O)Cc2ccc(-c3ccccc3)cc2)cc1OC	24	.	.	.	.	.
COc1ccc(-c2c(-c3cc(OC)cc(OC)c3)n(C)c3ccc(Br)cc23)cc1	.	.	.	.	.	.
O=C(Cc1ccccc1)Nc1nc(-c2ccc(F)c(F)c2)cs1	.	.	.	.	37	.
CC1CCCC(NC(=O)c2ccc3c(SCC(=O)O)c4c(nc3c2)CCC4)C1C (stereo not given)	.	.	.	.	39.2	.
Cc1cc(NC(=O)CSc2nnnn2-c2ccccc2C)no1	.	.	.	.	28	.
CCN1/C(=C/C=C/c2sc3ccccc3[n+]2CC)Sc2ccccc21	.	.	.	.	.	.
COC(=O)c1ccc(C[n+]2ccccc2)cc1	24	.	.	.	.	.
Cc1ccc(NC2=NC(c3ccc(F)cc3)n3c(nc(C)cc3=O)N2)c(C)c1 (stereo not given)	.	.	.	.	37.5	.
COc1cccc(-n2cc(C(=O)NC(C)C)c3ccccc3c2=O)c1	.	.	.	.	.	.
COC(=O)C1CCN(C(=O)COC(=O)c2cc(-c3cccs3)nn2-c2ccccc2)CC1	.	.	.	.	.	.
COC(=O)c1c(N)[nH]c(C(=O)c2ccccc2)c1-c1ccccc1Br	.	.	.	/	/	/
COc1cccc(C(NC(C)=O)c2nc(-c3ccoc3)cs2)c1 (stereo not given)	.	.	.	.	.	.
O=C(Cc1ccc(S(=O)(=O)N2CCOCC2)s1)N1CCN(S(=O)(=O)c2ccccc2[N+](=O)[O-])CC1	.	.	.	.	32	.
CCCCNc1c(-c2cccc(-c3ccc(OC)cc3)c2)nc2cc(C)ccn12	.	.	.	.	61.7	.
CC(C)N(CC#CCC(O)(c1ccccc1)C1CCCC1)CCO (stereo not given)	.	.	.	.	86	.
Cc1cccc(NC(=O)c2ccc(COc3cccc4ccccc34)o2)n1	.	.	.	.	.	.
CCOC(=O)[C@]12CCC=C1N(Cc1ccccc1)C(=O)[C@H](CC(=O)NCc1cccc(C(F)(F)F)c1)C2	.	.	.	/	/	/
COc1ccc(S(=O)(=O)N2CCN(C3CCN(Cc4ccccc4)CC3)CC2)cc1	.	.	.	.	52.7	.
Cc1ccc(S(=O)(=O)c2nnn3c2nc(NCCCN2CCCC2=O)c2ccccc23)cc1C	.	.	.	.	.	.
CC(=O)N1CC(c2ccccc2)C(c2ccc(Cl)cc2)=N1 (stereo not given)	.	.	.	.	.	.
COc1ccccc1NCC(=O)N/N=C/C=C/c1ccccc1	23.9	.	.	.	.	.
Cc1ccccc1CN(C)C(C)C(=O)Nc1ccccc1F (stereo not given)	.	.	19.0	.	.	.
Cc1nc(C(=O)NCc2ccccc2)sc1C1(C)CC(c2ccccc2)=NO1 (stereo not given)	.	.	.	.	.	17
O=[N+]([O-])c1ccc2c(c1)C(N1CCN(CCO)CC1)Cc1ccc(F)cc1S2 (stereo not given)	.	.	.	.	.	.
COc1ccc(N(C(=O)C(C)C)S(=O)(=O)c2ccc3ccccc3c2)cc1	.	.	.	.	.	.
Cc1ccccc1C(=O)c1cccn1CC(=O)NC1CCCC(C)C1C (stereo not given)	.	.	.	.	.	.
